The record followed here is the supplement of paper PMC6411743.

± gives the standard deviation of the averaged measurements. Targets with the largest changes are over-represented here; the source holds about 5,400 in all.

Compound in the experiment: Nc1nc2c(ncn2[C@@H]2O[C@H](COP(=O)(O)OP(=O)(O)OP(=O)(O)O)[C@@H](O)[C@H]2O)c(=O)[nH]1 [guanosine triphosphate]
Put plainly: NP40-soluble protein abundance relative to vehicle (solubility fold change) (ratio); higher = more soluble protein in presence of GTP. The procedure, abridged: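 Each value is a fold change relative to the detergent-processed vehicle, calculated per replicate from vsn-normalised intensities. Jurkat crude lysate received eight concentrations (0.1 to 10 mM) for 10 min at room temperature and 3 min at 37 °C, then was solubilised in 0.8% NP40 with benzonase (60 min, 4 °C). The ultracentrifuged supernatant was TMT-labelled and run by LC-MS/MS in three independent experiments.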

Sequence of UniProt Q13325 (Q13325 whole entry): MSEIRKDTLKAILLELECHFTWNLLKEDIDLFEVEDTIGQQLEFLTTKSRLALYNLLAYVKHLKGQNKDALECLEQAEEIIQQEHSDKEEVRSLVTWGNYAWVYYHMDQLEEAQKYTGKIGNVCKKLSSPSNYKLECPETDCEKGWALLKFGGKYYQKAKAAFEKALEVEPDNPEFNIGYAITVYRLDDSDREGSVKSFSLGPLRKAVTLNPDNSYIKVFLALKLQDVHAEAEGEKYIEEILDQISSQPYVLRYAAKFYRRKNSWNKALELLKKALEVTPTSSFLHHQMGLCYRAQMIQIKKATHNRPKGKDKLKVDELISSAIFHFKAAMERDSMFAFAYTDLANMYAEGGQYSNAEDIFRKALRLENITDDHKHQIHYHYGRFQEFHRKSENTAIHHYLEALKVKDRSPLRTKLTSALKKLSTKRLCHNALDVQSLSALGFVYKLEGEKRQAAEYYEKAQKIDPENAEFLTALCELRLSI
Sequence of UniProt Q7Z7K6 (Q7Z7K6 whole entry): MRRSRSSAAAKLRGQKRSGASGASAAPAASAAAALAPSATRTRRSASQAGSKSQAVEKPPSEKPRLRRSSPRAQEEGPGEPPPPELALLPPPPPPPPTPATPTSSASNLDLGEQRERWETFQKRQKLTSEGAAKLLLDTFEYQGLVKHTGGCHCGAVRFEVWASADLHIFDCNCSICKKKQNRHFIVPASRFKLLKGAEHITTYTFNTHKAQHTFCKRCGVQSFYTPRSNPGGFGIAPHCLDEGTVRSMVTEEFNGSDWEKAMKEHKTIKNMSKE
Sequence of UniProt Q8N3X1 (Q8N3X1 whole entry): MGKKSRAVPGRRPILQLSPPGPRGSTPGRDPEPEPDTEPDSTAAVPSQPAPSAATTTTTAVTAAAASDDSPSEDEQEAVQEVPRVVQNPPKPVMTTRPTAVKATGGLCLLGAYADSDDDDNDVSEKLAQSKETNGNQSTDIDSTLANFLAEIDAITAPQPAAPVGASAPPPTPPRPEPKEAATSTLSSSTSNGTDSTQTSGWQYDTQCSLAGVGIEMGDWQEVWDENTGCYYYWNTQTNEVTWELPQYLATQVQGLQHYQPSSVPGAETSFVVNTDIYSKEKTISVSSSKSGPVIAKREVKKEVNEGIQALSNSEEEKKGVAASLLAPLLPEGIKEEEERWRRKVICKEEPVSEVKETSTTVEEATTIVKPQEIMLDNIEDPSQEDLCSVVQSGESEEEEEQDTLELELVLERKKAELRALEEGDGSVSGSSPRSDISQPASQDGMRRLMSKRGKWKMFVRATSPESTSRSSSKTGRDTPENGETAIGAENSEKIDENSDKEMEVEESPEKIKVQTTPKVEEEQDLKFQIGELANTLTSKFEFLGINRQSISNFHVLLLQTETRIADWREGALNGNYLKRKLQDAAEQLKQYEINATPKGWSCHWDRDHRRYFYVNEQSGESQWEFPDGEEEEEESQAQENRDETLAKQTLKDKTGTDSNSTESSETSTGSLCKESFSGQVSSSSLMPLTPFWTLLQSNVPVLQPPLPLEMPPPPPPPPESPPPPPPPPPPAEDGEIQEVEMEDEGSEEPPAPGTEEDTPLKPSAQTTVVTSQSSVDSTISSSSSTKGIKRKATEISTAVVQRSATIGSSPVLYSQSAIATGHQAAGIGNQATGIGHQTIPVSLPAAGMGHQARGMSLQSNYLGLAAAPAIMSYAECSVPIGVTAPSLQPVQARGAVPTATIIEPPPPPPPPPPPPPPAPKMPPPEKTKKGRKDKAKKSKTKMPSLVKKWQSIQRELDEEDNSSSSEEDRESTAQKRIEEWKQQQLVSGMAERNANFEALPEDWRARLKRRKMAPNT
Sequence of UniProt Q86U70 (Q86U70 whole entry): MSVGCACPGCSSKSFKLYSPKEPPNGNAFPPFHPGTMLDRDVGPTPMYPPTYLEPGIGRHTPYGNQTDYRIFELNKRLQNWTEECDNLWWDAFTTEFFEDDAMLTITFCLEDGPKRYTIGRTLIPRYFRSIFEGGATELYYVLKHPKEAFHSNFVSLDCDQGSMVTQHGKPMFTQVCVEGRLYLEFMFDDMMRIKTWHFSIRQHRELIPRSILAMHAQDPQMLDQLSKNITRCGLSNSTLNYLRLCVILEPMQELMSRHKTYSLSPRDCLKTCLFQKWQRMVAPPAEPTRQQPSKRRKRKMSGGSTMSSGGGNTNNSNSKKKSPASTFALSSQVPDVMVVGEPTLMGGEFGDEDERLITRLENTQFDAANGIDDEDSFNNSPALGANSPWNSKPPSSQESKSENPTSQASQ
Sequence of UniProt Q2TB10 (Q2TB10 whole entry, one chain of several): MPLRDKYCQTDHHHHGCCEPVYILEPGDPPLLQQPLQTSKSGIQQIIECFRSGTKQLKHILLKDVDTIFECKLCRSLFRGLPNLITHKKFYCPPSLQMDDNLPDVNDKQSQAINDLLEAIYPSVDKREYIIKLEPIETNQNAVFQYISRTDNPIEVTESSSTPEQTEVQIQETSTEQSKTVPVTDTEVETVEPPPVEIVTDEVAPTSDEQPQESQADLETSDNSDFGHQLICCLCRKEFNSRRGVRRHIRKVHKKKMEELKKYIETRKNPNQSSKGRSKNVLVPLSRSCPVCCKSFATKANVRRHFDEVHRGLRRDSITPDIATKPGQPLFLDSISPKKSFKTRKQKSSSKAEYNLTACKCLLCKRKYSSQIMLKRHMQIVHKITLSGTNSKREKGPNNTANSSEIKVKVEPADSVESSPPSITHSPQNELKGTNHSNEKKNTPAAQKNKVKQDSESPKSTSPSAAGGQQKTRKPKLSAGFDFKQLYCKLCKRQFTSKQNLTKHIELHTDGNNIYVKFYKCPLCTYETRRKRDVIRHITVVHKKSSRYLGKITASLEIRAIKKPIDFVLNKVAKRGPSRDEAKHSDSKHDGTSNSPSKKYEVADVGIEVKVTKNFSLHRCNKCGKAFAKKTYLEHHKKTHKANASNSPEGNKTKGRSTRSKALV
Sequence of UniProt Q12789 (Q12789 whole entry): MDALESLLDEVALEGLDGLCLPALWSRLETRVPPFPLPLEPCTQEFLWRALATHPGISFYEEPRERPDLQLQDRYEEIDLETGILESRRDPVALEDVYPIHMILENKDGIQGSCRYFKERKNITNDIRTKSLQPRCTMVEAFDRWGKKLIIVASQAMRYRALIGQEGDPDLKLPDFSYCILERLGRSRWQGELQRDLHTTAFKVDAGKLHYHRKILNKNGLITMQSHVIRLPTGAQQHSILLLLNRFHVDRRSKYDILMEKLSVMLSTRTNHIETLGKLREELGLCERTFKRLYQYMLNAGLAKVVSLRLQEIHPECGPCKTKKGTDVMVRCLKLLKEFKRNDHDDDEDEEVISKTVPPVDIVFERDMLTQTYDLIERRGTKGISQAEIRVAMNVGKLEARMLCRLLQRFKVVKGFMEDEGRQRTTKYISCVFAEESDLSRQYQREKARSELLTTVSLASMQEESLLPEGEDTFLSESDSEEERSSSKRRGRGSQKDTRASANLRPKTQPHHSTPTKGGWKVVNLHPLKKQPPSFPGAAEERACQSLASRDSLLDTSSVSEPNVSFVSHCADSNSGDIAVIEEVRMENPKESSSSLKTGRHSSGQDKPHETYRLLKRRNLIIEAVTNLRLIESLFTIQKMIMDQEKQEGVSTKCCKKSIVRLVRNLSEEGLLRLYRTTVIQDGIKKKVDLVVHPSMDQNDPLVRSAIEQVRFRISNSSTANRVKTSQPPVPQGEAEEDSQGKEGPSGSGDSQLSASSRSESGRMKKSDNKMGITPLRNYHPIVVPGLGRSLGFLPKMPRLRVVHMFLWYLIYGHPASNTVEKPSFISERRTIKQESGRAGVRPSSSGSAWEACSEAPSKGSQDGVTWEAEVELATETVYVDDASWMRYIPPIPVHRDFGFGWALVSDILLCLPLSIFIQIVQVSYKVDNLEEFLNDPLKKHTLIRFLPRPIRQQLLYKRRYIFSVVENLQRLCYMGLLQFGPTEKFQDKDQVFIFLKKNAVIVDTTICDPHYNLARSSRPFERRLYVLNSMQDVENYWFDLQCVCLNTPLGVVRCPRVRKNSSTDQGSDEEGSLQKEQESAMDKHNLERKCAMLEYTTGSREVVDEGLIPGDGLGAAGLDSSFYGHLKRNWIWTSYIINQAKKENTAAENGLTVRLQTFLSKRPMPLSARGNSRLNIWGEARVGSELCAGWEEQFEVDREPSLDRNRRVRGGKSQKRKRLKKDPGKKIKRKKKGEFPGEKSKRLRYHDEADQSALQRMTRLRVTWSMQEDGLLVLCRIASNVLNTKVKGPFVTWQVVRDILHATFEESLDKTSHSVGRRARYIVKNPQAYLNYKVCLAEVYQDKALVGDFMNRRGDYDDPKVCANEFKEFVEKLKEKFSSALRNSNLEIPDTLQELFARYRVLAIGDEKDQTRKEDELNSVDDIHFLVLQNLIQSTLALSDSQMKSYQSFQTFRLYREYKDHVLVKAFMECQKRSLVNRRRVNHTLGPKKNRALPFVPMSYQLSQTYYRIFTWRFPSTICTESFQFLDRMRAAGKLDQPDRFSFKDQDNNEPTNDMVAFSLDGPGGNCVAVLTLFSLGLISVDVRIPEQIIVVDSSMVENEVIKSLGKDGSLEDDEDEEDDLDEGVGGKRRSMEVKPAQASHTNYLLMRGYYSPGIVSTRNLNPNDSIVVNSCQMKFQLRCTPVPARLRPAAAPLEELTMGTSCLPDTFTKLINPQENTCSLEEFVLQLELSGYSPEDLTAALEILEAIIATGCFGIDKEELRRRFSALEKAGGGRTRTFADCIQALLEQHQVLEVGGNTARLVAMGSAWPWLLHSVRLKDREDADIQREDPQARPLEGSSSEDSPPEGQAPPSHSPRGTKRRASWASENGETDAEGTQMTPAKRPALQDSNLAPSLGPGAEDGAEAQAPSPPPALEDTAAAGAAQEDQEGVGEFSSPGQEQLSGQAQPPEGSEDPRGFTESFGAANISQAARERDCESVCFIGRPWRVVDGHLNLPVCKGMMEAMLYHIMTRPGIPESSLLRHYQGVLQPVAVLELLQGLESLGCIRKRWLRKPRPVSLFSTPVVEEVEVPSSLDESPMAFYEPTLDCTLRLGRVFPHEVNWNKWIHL

Turning to UniProt P62805, the NP40-soluble protein abundance (concentration: 0.1mM) was found to be 0.891 ± 0.063; the NP40-soluble protein abundance (concentration: 0.5mM) came out at 0.855 ± 0.058; the NP40-soluble protein abundance (concentration: 1mM) turned out to be 0.972 ± 0.027; the NP40-soluble protein abundance (concentration: 2mM) was determined as 0.963 ± 0.053; the NP40-soluble protein abundance (concentration: 4mM) is 1.08 ± 0.048; the NP40-soluble protein abundance (concentration: 6mM) came to 1.22 ± 0.054. The NP40-soluble protein abundance (concentration: 8mM) was 1.2 ± 0.067 and the NP40-soluble protein abundance (concentration: 10mM) is 1.76 ± 0.14.

Consider UniProt Q02880|Q02880-2, for which the NP40-soluble protein abundance was determined as 1.08 ± 0.06 (concentration: 0.1mM); 1.09 ± 0.065 (concentration: 0.5mM); 1.21 ± 0.06 (concentration: 1mM); 1.37 ± 0.11 (concentration: 2mM); 1.68 ± 0.17 (concentration: 4mM); 1.85 ± 0.27 (concentration: 6mM). Moreover, the NP40-soluble protein abundance runs as follows: (concentration: 8mM) 1.99 ± 0.26; (concentration: 10mM) 2.08 ± 0.34.

With UniProt Q68E01|Q68E01-2, the NP40-soluble protein abundance (concentration: 0.1mM) came out at 1.01 ± 0.028; the NP40-soluble protein abundance (concentration: 0.5mM) is 1.01 ± 0.026; the NP40-soluble protein abundance (concentration: 1mM) stood at 1.03 ± 0.027; the NP40-soluble protein abundance (concentration: 2mM) was found to be 1.03 ± 0.03; the NP40-soluble protein abundance (concentration: 4mM) was determined as 1.08 ± 0.026; the NP40-soluble protein abundance (concentration: 6mM) was 1.12 ± 0.053. Moreover, the NP40-soluble protein abundance by setting is: (concentration: 8mM) 1.11 ± 0.036; (concentration: 10mM) 1.11 ± 0.021.

Regarding UniProt Q7Z7K6|Q7Z7K6-3, the NP40-soluble protein abundance turned out to be 1.09 ± 0.035 (concentration: 0.1mM); 1.08 ± 0.071 (concentration: 0.5mM); 1.16 ± 0.013 (concentration: 1mM); 1.37 ± 0.071 (concentration: 2mM); 1.69 ± 0.2 (concentration: 4mM); 2.01 ± 0.27 (concentration: 6mM). Also, the NP40-soluble protein abundance reads like this: (concentration: 8mM) 2.24 ± 0.32; (concentration: 10mM) 3.21 ± 0.43.

As for UniProt Q13325|Q13325-2, the NP40-soluble protein abundance was determined as 1.06 ± 0.044 (concentration: 0.1mM); 1.05 ± 0.061 (concentration: 0.5mM); 0.989 ± 0.057 (concentration: 1mM); 0.978 ± 0.05 (concentration: 2mM); 0.952 ± 0.086 (concentration: 4mM); 0.927 ± 0.049 (concentration: 6mM). Also, the NP40-soluble protein abundance runs as follows: (concentration: 8mM) 0.906 ± 0.077; (concentration: 10mM) 0.888 ± 0.13.

On to LDB1 (UniProt Q86U70), for which the NP40-soluble protein abundance is, setting by setting: (concentration: 0.1mM) 1.066 ± 0.0088; (concentration: 0.5mM) 1.04 ± 0.05; (concentration: 1mM) 1 ± 0.056; (concentration: 2mM) 0.989 ± 0.024; (concentration: 4mM) 0.938 ± 0.043; (concentration: 6mM) 0.951 ± 0.021. The NP40-soluble protein abundance (concentration: 8mM) stood at 0.968 ± 0.047 and the NP40-soluble protein abundance (concentration: 10mM) came out at 0.931 ± 0.036.

With UniProt Q8N3X1|Q8N3X1-2, the NP40-soluble protein abundance (concentration: 0.1mM) was determined as 1.05 ± 0.043; the NP40-soluble protein abundance (concentration: 0.5mM) came to 1.01 ± 0.076; the NP40-soluble protein abundance (concentration: 1mM) was 1.09 ± 0.022; the NP40-soluble protein abundance (concentration: 2mM) worked out at 1.27 ± 0.017; the NP40-soluble protein abundance (concentration: 4mM) was 1.39 ± 0.024; the NP40-soluble protein abundance (concentration: 6mM) amounted to 1.64 ± 0.031. The NP40-soluble protein abundance is, setting by setting: (concentration: 8mM) 1.77 ± 0.15; (concentration: 10mM) 2.04 ± 0.24.

On to UniProt Q5SRE5|Q5SRE5-2, for which the NP40-soluble protein abundance is, setting by setting: (concentration: 0.1mM) 1.17 ± 0.11; (concentration: 0.5mM) 1.13 ± 0.051; (concentration: 1mM) 1.03 ± 0.13; (concentration: 2mM) 1.01 ± 0.13; (concentration: 4mM) 1.13 ± 0.024; (concentration: 6mM) 1.11 ± 0.088. Besides, the NP40-soluble protein abundance runs as follows: (concentration: 8mM) 1.03 ± 0.029; (concentration: 10mM) 1.08 ± 0.046.

RAB8A (UniProt P61006): the NP40-soluble protein abundance is 0.928 ± 0.03 (concentration: 0.1mM); 0.95 ± 0.039 (concentration: 0.5mM); 0.903 ± 0.041 (concentration: 1mM); 0.849 ± 0.068 (concentration: 2mM); 0.812 ± 0.064 (concentration: 4mM); 0.858 ± 0.085 (concentration: 6mM). Further, the NP40-soluble protein abundance is, setting by setting: (concentration: 8mM) 0.828 ± 0.046; (concentration: 10mM) 0.81 ± 0.075.

EDC4 (UniProt Q6P2E9): the NP40-soluble protein abundance (concentration: 0.1mM) was found to be 0.984 ± 0.029; the NP40-soluble protein abundance (concentration: 0.5mM) is 1 ± 0.037; the NP40-soluble protein abundance (concentration: 1mM) was 1.01 ± 0.045; the NP40-soluble protein abundance (concentration: 2mM) amounted to 1.01 ± 0.029; the NP40-soluble protein abundance (concentration: 4mM) was found to be 1.01 ± 0.039; the NP40-soluble protein abundance (concentration: 6mM) amounted to 1.02 ± 0.032. For the same target, the NP40-soluble protein abundance reads like this: (concentration: 8mM) 1.02 ± 0.057; (concentration: 10mM) 1.04 ± 0.046.

As to UniProt P62995|P62995-3, the NP40-soluble protein abundance came to 1.08 ± 0.077 (concentration: 0.1mM); 1.36 ± 0.24 (concentration: 0.5mM); 1.64 ± 0.54 (concentration: 1mM); 1.73 ± 0.47 (concentration: 2mM); 1.61 ± 0.64 (concentration: 4mM); 1.54 ± 0.58 (concentration: 6mM). In addition, the NP40-soluble protein abundance (concentration: 8mM) was determined as 1.54 ± 0.62 and the NP40-soluble protein abundance (concentration: 10mM) was 1.41 ± 0.64.

Consider UniProt Q2TB10|A0A087WXB4, for which the NP40-soluble protein abundance worked out at 1.04 ± 0.1 (concentration: 0.1mM); 1.15 ± 0.14 (concentration: 0.5mM); 1.15 ± 0.12 (concentration: 1mM); 1.36 ± 0.28 (concentration: 2mM); 1.68 ± 0.48 (concentration: 4mM); 1.9 ± 0.44 (concentration: 6mM). For the same target, the NP40-soluble protein abundance was 2.04 ± 0.64 (concentration: 8mM) and 2.54 ± 1.1 (concentration: 10mM).

Turning to UniProt Q13085|A0A087X126, the NP40-soluble protein abundance came out at 1.09 ± 0.08 (concentration: 0.1mM); 1.09 ± 0.11 (concentration: 0.5mM); 1.03 ± 0.088 (concentration: 1mM); 1.07 ± 0.14 (concentration: 2mM); 1.05 ± 0.11 (concentration: 4mM); 1.04 ± 0.097 (concentration: 6mM). For the same target, the NP40-soluble protein abundance (concentration: 8mM) amounted to 0.975 ± 0.072 and the NP40-soluble protein abundance (concentration: 10mM) turned out to be 0.956 ± 0.056.

In the case of UniProt Q12789|Q12789-3, the NP40-soluble protein abundance reads like this: (concentration: 0.1mM) 1.08 ± 0.051; (concentration: 0.5mM) 1.08 ± 0.093; (concentration: 1mM) 1.1 ± 0.1; (concentration: 2mM) 1.13 ± 0.09; (concentration: 4mM) 1.13 ± 0.1; (concentration: 6mM) 1.1 ± 0.077. The NP40-soluble protein abundance runs as follows: (concentration: 8mM) 1.1 ± 0.11; (concentration: 10mM) 1.1 ± 0.11.

Consider LARP1 (UniProt Q6PKG0), for which the NP40-soluble protein abundance runs as follows: (concentration: 0.1mM) 1.02 ± 0.039; (concentration: 0.5mM) 1.11 ± 0.06; (concentration: 1mM) 1.32 ± 0.1; (concentration: 2mM) 1.46 ± 0.11; (concentration: 4mM) 1.66 ± 0.16; (concentration: 6mM) 1.78 ± 0.17. The NP40-soluble protein abundance was 1.88 ± 0.22 (concentration: 8mM) and 1.99 ± 0.22 (concentration: 10mM).
